A selection: hits, their analogues and other compounds. The true share with any hit is near 8.7%.
Sfp inh = Sfp phosphopantetheinyl transferase inhibition; Q9F4F7; Biochemical Sfp PPTase activity, qHTS; 310,000 compounds, 3.5% hits; Potency, µM, without a hit: largest response in the series, negative = inhibition, actives largely listed as inhibitors;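 further: the enzyme is Sfp with the accession as filed and its product quenches rhodamine fluorescence; 0% = enzyme reaction without inhibitor and -100% = no enzyme wells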
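Sfp 15 nM + cpd, 15 min RT; start w/ rhodamine-CoA 5 uM, BHQ-2-YbbR 12.5 uM (final); 50 mM Hepes pH 7.6, 10 mM MgCl2, 0.01% NP-40, 0.01% BSA; read 525/598 nm at 0 and 30 min.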
JMJD2A Tudor = inhibitors of human JMJD2A Tudor domain. AlphaScreen JMJD2A-Tudor / H3K4me3 peptide binding. Potency, µM (top dose mostly 114 µM), for inactives: at the top dose activity change, negative = inhibition, actives largely listed as inhibitors. 390,000 compounds, 4.4% hits; further: on the % scale 0 is the no-effect control and ±100 the full control effect; nearly all actives have a fitted effect of over 50% in size
BAZ2B inh = inhibitors of human BAZ2B bromodomain. Q9UIF8. AlphaScreen BAZ2B-H3K14Ac peptide displacement. Potency, µM (highest dose often 114 µM), for the others: at the highest dose activity change, negative = inhibition, actives largely listed as inhibitors. 360,000 compounds, 4.4% hits. AID 504333; further: on the % scale 0 is the no-effect control and ±100 the full control effect; nearly all actives have a fitted effect of over 60% in size
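Protein-peptide AlphaScreen: BAZ2B 50 nM, b-H3K14Ac 50 nM, 1x PBS pH 7.4 + 0.01% Tween-20. Preincubation 30 min RT; cpd 30 min RT (top 110 uM); beads 20 min RT, light-protected.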
G9a block = blocks human histone lysine methyltransferase G9a | G9a H3K9 monomethylation, AlphaScreen, 2 h | 350,000 compounds, 8.8% hits | Potency, µM (titrated, usually from 102 µM), inactives show at the top dose activity, negative = inhibition, hits mostly inhibitors; further: on the % scale 0 is the no-effect control and ±100 the full control effect; nearly all actives have a fitted effect of over 75% in size
Target sequence (Q96KQ7 913-1193 limits assumed): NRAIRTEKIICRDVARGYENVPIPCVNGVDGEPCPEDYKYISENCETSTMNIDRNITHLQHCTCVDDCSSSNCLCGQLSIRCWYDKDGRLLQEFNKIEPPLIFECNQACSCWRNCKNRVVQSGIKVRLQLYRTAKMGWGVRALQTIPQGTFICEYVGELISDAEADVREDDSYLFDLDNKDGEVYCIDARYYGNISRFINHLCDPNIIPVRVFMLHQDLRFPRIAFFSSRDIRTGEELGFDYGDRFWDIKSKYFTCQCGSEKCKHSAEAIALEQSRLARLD
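AlphaScreen detection with an anti-monomethyl H3K9 antibody quantified product after a 2 h room-temperature reaction containing 500 nM biotinylated H3K9 peptide, 20 µM SAM and 20 nM enzyme, which had been preincubated 15 min with compound.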
ALOX12 inh = inhibitors of human 12S-lipoxygenase ALOX12; P18054; purified 12hLO, xylenol orange hydroperoxide absorbance; Potency, µM (highest dose often 108 µM), inactives show at the highest dose activity change, negative = inhibition, usual class: inhibitors; 580,000 compounds, 1.1% hits; AID 1671190; further: on the % scale 0 is the no-effect control and ±100 the full control effect
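Purified human 12hLO at 150 nM in 25 mM Hepes, 0.01% Triton X-100, pH 7.0, preincubated 15 min at room temperature with compound. Reaction started with 40 uM arachidonic acid, 30 min at room temperature. Hydroperoxide measured by Fe-xylenol orange, 573/405 nm absorbance ratio.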
HP1b binding inh = HP1-beta chromodomain-methylated histone interaction inhibition; P83916; AlphaScreen HP1-beta / biotin-H3K9me3 peptide binding; Potency, µM (titrated, usually from 114 µM), without a hit: at the top dose activity change, negative = inhibition, usual class: inhibitors; 390,000 compounds, 0.56% hits; further: nearly all actives have a fitted effect of over 70% in size
Target sequence (P83916 whole entry, looked up): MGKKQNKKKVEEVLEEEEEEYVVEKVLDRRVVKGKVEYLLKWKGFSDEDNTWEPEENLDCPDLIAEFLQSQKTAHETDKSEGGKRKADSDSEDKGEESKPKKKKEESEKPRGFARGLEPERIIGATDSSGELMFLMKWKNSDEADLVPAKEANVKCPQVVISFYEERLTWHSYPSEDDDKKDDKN
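HP1-beta protein (50 nM final) preincubated 30 min at room temperature with biotinylated H3(1-18)K9me3 peptide (50 nM) in PBS pH 7.4, 0.01% Tween-20, then compound added for 30 min. AlphaScreen streptavidin donor/nickel chelate acceptor beads (10 ug/mL final), 30 min dark, luminescence read.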
An asterisk follows results filed as active; [ ] = another dose, or the depositor's remark. The call rests on the fitted dose curve; in most records, active means well fitted curve in the direction sought with a large enough effect; inconclusive means small, poorly fitted or top-dose-only effect, or another doubt; inactive means no such curve, though single readings can be large; an effect the other way counts as inactive or inconclusive. Potency means the concentration at half of the fitted maximal effect.

What do the screens show for `O=C(NCc1ccc(OCC(F)(F)F)cc1)c1ccc(S(=O)(=O)N2CCOCC2)cc1`?
ALOX12 inh: 12%

What do the screens show for `CCNc1nc(NCC)n2c(SC(C(=O)Nc3cc(C)ccc3OC)c3ccccc3)nnc2n1` (stereo not drawn)?
Sfp inh: 50µM*; JMJD2A Tudor: -19%; BAZ2B inh: -11%; G9a block: inconclusive; ALOX12 inh: -10%; HP1b binding inh: 21%

Results for Cc1ccc(NC(=O)CN2CCCC2)cc1Br ?
Sfp inh: -9%; JMJD2A Tudor: 56µM*; BAZ2B inh: inconclusive; G9a block: 50µM*; ALOX12 inh: inconclusive; HP1b binding inh: 0%

What do the screens show for `O=C(O)Cn1nnnc1-c1ccc(F)cc1`?
Sfp inh: 17%; JMJD2A Tudor: -12%; BAZ2B inh: 6%; G9a block: inconclusive; ALOX12 inh: inconclusive; HP1b binding inh: 18%

How did Oc1ccccc1N=Cc1sc2ccccc2c1Cl do in these assays?
Sfp inh: 56µM*; JMJD2A Tudor: -27%; BAZ2B inh: inconclusive; G9a block: inconclusive; ALOX12 inh: -30%; HP1b binding inh: inconclusive

Results for CC1CC(C)CN(S(=O)(=O)c2ccc(C(=O)Nc3nnc(-c4cccs4)o3)cc2)C1 (stereo not drawn) ?
Sfp inh: -3%; JMJD2A Tudor: -26%; BAZ2B inh: inconclusive; G9a block: -5%[59 µM]; ALOX12 inh: -4%; HP1b binding inh: 35%

How did COCCNC(=O)C1CCC(Cn2c(=S)[nH]c3ccccc3c2=O)CC1 (stereo not drawn) do in these assays?
Sfp inh: 13%; JMJD2A Tudor: 79µM*; BAZ2B inh: -3%; G9a block: inconclusive; ALOX12 inh: -1%; HP1b binding inh: 47%

How did CN(C(=S)Nc1cccnc1)c1ccc(O)cc1 do in these assays?
Sfp inh: inconclusive; JMJD2A Tudor: inconclusive; BAZ2B inh: -10%; G9a block: 1.6µM*; ALOX12 inh: inconclusive; HP1b binding inh: inconclusive

Results for Cc1ccc(C(=O)COC(=O)c2cnccn2)cc1 ?
Sfp inh: -4%; JMJD2A Tudor: -51%; BAZ2B inh: 2%; G9a block: inconclusive; ALOX12 inh: 0%; HP1b binding inh: 30%

Results for CCC(NC(=O)Nc1cc(OC)ccc1OC)c1c(-n2cccc2)sc2c1CCN(CC)C2 (stereo not drawn) ?
JMJD2A Tudor: 56µM*; BAZ2B inh: 40µM*; G9a block: 14µM*; ALOX12 inh: inconclusive; HP1b binding inh: inconclusive

Results for O=C1c2ccccc2S(=O)(=O)N1Cc1nc(-c2cc(Cl)ccc2Cl)cs1 ?
ALOX12 inh: -19%

Results for COC(=O)NNC(=O)c1ccc(Cl)cc1Cl ?
Sfp inh: -1%; JMJD2A Tudor: -7%; BAZ2B inh: 13%; G9a block: -7%[59 µM]; ALOX12 inh: -19%; HP1b binding inh: 19%

How did Cc1c(C(=O)NNS(=O)(=O)c2ccccc2)sc(=S)n1C do in these assays?
Sfp inh: -26%; JMJD2A Tudor: 8.9µM*; BAZ2B inh: inconclusive; G9a block: 30%[59 µM]; ALOX12 inh: -5%; HP1b binding inh: 34%

How did O=[N+]([O-])c1ccc(Cl)c(S(=O)(=O)Nc2ccc(S(=O)(=O)N3CCOCC3)cc2)c1 do in these assays?
Sfp inh: 8%; JMJD2A Tudor: -2%; BAZ2B inh: -2%; G9a block: 45µM*; ALOX12 inh: -1%; HP1b binding inh: 28%

What do the screens show for `O=[N+]([O-])c1ccc(N/N=C/c2c[nH]c3ccccc23)c(S(=O)(=O)Nc2ccc(Cl)cc2)c1`?
Sfp inh: -3%; JMJD2A Tudor: 28µM*; BAZ2B inh: 45µM*; G9a block: inconclusive; ALOX12 inh: inconclusive; HP1b binding inh: inconclusive

What do the screens show for `COC(=O)CSc1nc2sc3c(c2c(=O)n1-c1ccc(OC)cc1)CCN(C)C3`?
Sfp inh: -2%; JMJD2A Tudor: -25%; BAZ2B inh: -7%; G9a block: 12%; ALOX12 inh: -20%; HP1b binding inh: -6%

How did COC(=O)c1cc(=O)n(-c2ccc(F)cc2)c(=Nc2ccc(F)cc2)s1 do in these assays?
Sfp inh: 4%; JMJD2A Tudor: inconclusive; BAZ2B inh: inconclusive; G9a block: 40µM*; ALOX12 inh: 0%; HP1b binding inh: -14%

What do the screens show for `CCOc1nc2ccccc2nc1N1CCC(C(=O)Nc2ccc(NC(C)=O)cc2)CC1`?
ALOX12 inh: -39%

What do the screens show for `CCn1c(CN(C)C)nnc1C1CCN(C(=O)Cn2nc(C)cc2N)CC1`?
ALOX12 inh: 6%

Results for CCOC(=O)CSC1=C(C#N)C(c2sccc2C)C(C(C)=O)=C(C)N1 (stereo not drawn) ?
Sfp inh: inconclusive; JMJD2A Tudor: 4%; BAZ2B inh: 2%[57.1 µM]; G9a block: -1%; ALOX12 inh: -27%; HP1b binding inh: 40%

How did O=C(Nc1ccc(F)cc1)c1ccc(N2C(=O)CCS2(=O)=O)cc1Cl do in these assays?
ALOX12 inh: 27%

How did CCCNC(=O)C1COC2(CCN(C(=O)c3ccco3)CC2)N1C(=O)c1ccc(F)cc1 (stereo not drawn) do in these assays?
ALOX12 inh: 16%

Results for COc1cc(/C=N/NC(=O)c2ccc3c(c2)OCCO3)c(Br)c(Br)c1O ?
Sfp inh: -19%; JMJD2A Tudor: -14%; BAZ2B inh: -27%; G9a block: 45µM*; ALOX12 inh: 14%; HP1b binding inh: -10%[57 µM]

How did COc1cc(NC(=O)c2ccccc2)c(OC)cc1NC(=O)CCc1ccc(-c2ccccc2)o1 do in these assays?
ALOX12 inh: -3%

What do the screens show for `COc1cccc2cc(-c3nnc(SCC(=O)c4ccc(F)cc4)n3C)oc12`?
ALOX12 inh: -14%

Results for N#Cc1ccc(C(=O)OCC(=O)N2CCCCCC2)cc1 ?
JMJD2A Tudor: -10%; BAZ2B inh: 0%; G9a block: 22µM*; ALOX12 inh: -26%; HP1b binding inh: 7%

What do the screens show for `O=C(c1ccccc1OC(F)(F)F)N1CCC(c2n[nH]c(=O)n2-c2ccccc2)CC1`?
ALOX12 inh: -1%

What do the screens show for `CCN1C(=O)/C(=C/C=C2\N(CC)c3cc(S(=O)(=O)N(C)C)ccc3N2c2ccccc2)SC1=S`?
Sfp inh: inconclusive; JMJD2A Tudor: -31%[11.4 µM]; BAZ2B inh: 8.9µM*; G9a block: inconclusive; ALOX12 inh: 0%; HP1b binding inh: -17%

How did Clc1ccc(OCc2nc(-c3ccccn3)n[nH]2)cc1 do in these assays?
Sfp inh: 2%; JMJD2A Tudor: 20µM*; BAZ2B inh: 22µM*; G9a block: 85%[59 µM]; ALOX12 inh: 26%; HP1b binding inh: 53%

Results for CCn1c(/C=C/c2ccc(O)c(O)c2)nc2ccccc2c1=O ?
Sfp inh: 79µM*; JMJD2A Tudor: 56µM*; BAZ2B inh: 71µM*; ALOX12 inh: 14µM*; HP1b binding inh: inconclusive
